Only a selection was taken, and hits are over-represented in it overall.
Dicer processing: inhibitors of human Dicer processing of pre-microRNA; z-score at 25 µM; actives 6% (n = 47,000); Q9UPY3; cat-ELCCA pre-miR-21 Dicer processing, chemiluminescence; active compounds read high; in the data active means z-score above about 3, passing the limit was not always enough;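 further: plate controls were vehicle for no effect and no enzyme for full effect; higher signal means more uncleaved substrate so more Dicer inhibition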
An asterisk follows results filed as active.

SMILES	Dicer processing
CCOC(=O)NNC(=S)Nc1ccccc1OC	-1.5
O=c1oc(-c2ccccc2)nc2c1oc1ccccc12	0.91
COc1ccc2nc(C3C(=O)c4ccccc4C3=O)ccc2c1	0.25
O=C(c1nn2c(c1Cl)NC(c1ccco1)CC2C(F)(F)F)N1CCN(c2ccccc2)CC1 (centres undefined)	5.3*
COc1ccc(Nc2c3c4c(c(Br)ccc4n(C)c2=O)C(=O)c2ccccc2-3)cc1	0.38
Cc1ccc(/C(O)=C2/C(=O)C(=O)N(c3ccc(O)cc3)C2c2ccccc2)cc1 (centres undefined)	0.95
O=C1C(Cc2ccc(-c3nn[nH]n3)cc2)=C(c2ccccc2)S(=O)(=O)c2ccccc21	0.28
N[C@@H](Cc1cc(I)c(Oc2ccc(O)c(I)c2)c(I)c1)C(=O)O	3.2*
O=C(CSc1nc2ccccc2c(=O)n1Cc1ccco1)c1ccccc1	-1.3
CCOC(=O)c1sc(N2C(=O)C(=O)/C(=C(/O)c3ccccc3)C2c2cccc(Cl)c2)nc1C (centres undefined)	-0.32
CCCCCCNC(=O)NC(Cc1ccccc1)C(=O)OCC (centres undefined)	-0.79
S=c1ncc(Sc2ncccn2)c(-c2ccc(Cl)cc2)[nH]1	-2.9
COc1cccc(OCC(O)CN2CC(C)OC(C)C2)c1 (centres undefined)	0.99
CS(=O)(=N/C=C(\C#N)C(=O)c1cccs1)c1ccc(Cl)cc1 (centres undefined)	-0.01
COC(=O)c1sccc1Oc1ccc(C(F)(F)F)cc1N	0.11
OCCN(CCO)c1ncnc2c1sc1nc(N3CCOCC3)c3c(c12)CCCC3	-0.37
Cc1cc(C)c(S(=O)(=O)N2CCN(Cc3ccc4c(c3)OCO4)CC2)cc1C	5.2
COc1ccc2c(c1)CCC1C2=NN(C)C1c1ccc(F)cc1 (centres undefined)	0.48
COC(=O)c1ccc2nc(C)c(C)nc2c1	2.4
O=S(=O)(c1ccc(-c2nc3ccccc3s2)cc1)N1CCc2ccccc21	0.45
CCOC(=O)c1sc(-c2ccccc2)nc1OC	1.7
Cc1ccc(C)n1-c1sccc1C(=O)O	2.6
c1ccc(-c2ccc(C3Nc4cccc5cccc(c45)N3)cc2)cc1	3.2*
CCOC(=O)C1=C(C)NC2=C(C(=O)CC(C)(C)C2)C1c1cccc(Oc2ccccc2)c1 (centres undefined)	0.97
O=S(=O)(CCS(=O)(=O)c1cccs1)c1ccc(Cl)cc1	-0.66
SMILES	Dicer processing
O=C(CSc1nnc2nnc3cc(Cl)ccc3n12)N1CCOCC1	-1
CCOc1cc(C2C(C(=O)OC3CCCC3)=C(C)NC3=C2C(=O)CC(c2cccs2)C3)ccc1O (centres undefined)	2.3
O=C(O)CSc1nnc2c(n1)[nH]c1ccccc12	-0.46
Clc1ccc(CN2CCN(Cc3ccco3)CC2)cc1	0.11
O=C1c2cccc3c(Cl)ccc(c23)C(=O)N1c1cccc(O)c1	2.8
Nc1ccc2nc(/C=C/c3ccccc3)[nH]c2c1	3.2*
COC(=O)c1scc(NS(=O)(=O)c2cccc(C(F)(F)F)c2)c1C(=O)OC	-0.77
COc1ccc(C2/C(=C(\O)c3ccc(F)cc3)C(=O)C(=O)N2CCCN(C)C)cc1OC (centres undefined)	-1.9
C=CCOC(=O)C1=C(C)NC2=C(C(=O)CCC2)C1c1cccc(Cl)c1 (centres undefined)	-0.37
Cc1sc2c(c1C)C(=O)/C(=C\Nc1ncccn1)S(=O)(=O)N2C	2
Cc1nc2ccccc2n1-c1ccccc1	-1.5
Cc1ccc(S(=O)(=O)NNC(=S)Nc2cc(C(F)(F)F)cc(C(F)(F)F)c2)cc1	3.7*
Cc1cc2n(n1)C(c1ccccc1O)Nc1c(C)cccc1-2 (centres undefined)	5.2*
CCOc1ccc(N2C(=O)CC(Sc3nc(C)c(CC)c(C)c3C#N)C2=O)cc1 (centres undefined)	3.4*
Cc1cc(N/C=C(\C#N)C(=O)c2cccs2)no1	-1.2
O=C(CSc1nnc(SCC(=O)c2ccccc2)s1)c1ccccc1	-0.49
CN1C(=O)C2(/C(=C(/O)c3ccccc3)C(=O)C(=O)N2CC2CCCO2)c2ccccc21 (centres undefined)	1.5
CCC1(c2ccccc2)OC(c2ccc([N+](=O)[O-])cc2)Nc2ccccc21 (centres undefined)	1.9
Cc1ccc(S(=O)(=O)NNC(=S)Nc2c(Cl)cccc2Cl)cc1	-0.42
O=C(O)CSc1nc2ccccc2n1Cc1ccccc1	-1.6
O=c1c([N+](=O)[O-])c[nH]n(-c2ccccc2)c1=O	4.4*
O=C(Nc1ccc(O)cc1)c1cc2n(n1)C(C(F)(F)F)CC(c1ccco1)N2 (centres undefined)	1.2
CC1(C)CC2(C)OC(=O)c3ccccc3N2C(=S)N1 (centres undefined)	-0.95
COc1c(Br)cc([N+](=O)[O-])c(OC)c1C(=O)NC(=O)Nc1cc(C(F)(F)F)cc(C(F)(F)F)c1	4.2*
CCCCCc1ccc(NC(=O)NNc2cc(C(F)(F)F)cc(C(F)(F)F)c2)cc1	-0.39
SMILES	Dicer processing
Cc1cccc(-c2nnc(N)s2)c1	4.4*
CN(C)c1ccc(C2N=C(c3ccc(Cl)cc3)NN2)cc1 (centres undefined)	-0.5
O=C1CC(C(=O)Nc2cccc(F)c2)n2c(nc3ccccc32)N1 (centres undefined)	-0.23
COC(=O)C1=C(N)Oc2cc(N(C)C)ccc2C1c1ccccc1OC (centres undefined)	3.2*
CN(C)CCCN1C(=O)C(O)=C(C(=O)c2cccs2)C1c1ccncc1 (centres undefined)	1.2
O=C(Nc1ccccc1)n1nnc(C2CN(Cc3ccccc3)CN(Cc3ccccc3)C2)n1	-1.1
COc1ccc(OC)c(CNc2nc3ccccc3n2CCN2CCCCC2)c1	3.8*
CC1=C(C(=O)Nc2ccc(F)cc2)SCCO1	1
COC(=O)c1ccc(S(=O)(=O)NNC(=O)c2ccc(Cl)cc2)n1C	0.81
COc1ccc(/C(O)=C2\C(=O)C(=O)N(CCN3CCOCC3)C2c2ccc(OC)cc2)cc1 (centres undefined)	1.1

Source: PubChem BioAssay (Center for Chemical Genomics, University of Michigan)
